# Reference: PubChem BioAssay (NCI)
# The panel holds about 83,000 compounds, 20% with a hit somewhere; the sample as a whole holds those more often.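 Activity criterion: percent growth below 10, measured after cells in 96-well plates were exposed to a single compound concentration for 48 hours.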 Unmarked numbers belong to inactive results. Calls of active or inactive are those of the source.
# System: OVCAR-8 ovarian
# Assay: NCI-60 one-dose screen, 48 h (100 = growth as untreated, 0 = no growth, -100 = all killed)
# Settings: 10 µM unless noted
row,SMILES,growth
1,COc1ccc2c(c1)c(CC(=O)[Se]CC#N)c(C)n2C(=O)c1ccc(Cl)cc1,6.34% (active)
2,C=C(C)[C@@H]1CC[C@]2(COCCCNCCC#N)CC[C@]3(C)[C@H](CC[C@@H]4[C@@]5(C)CC[C@H](OCCCNCCC#N)C(C)(C)[C@@H]5CC[C@]43C)[C@@H]12,66.6%
3,CCN1CCN(Cc2cn(-c3ccc(S(N)(=O)=O)cc3)nn2)CC1,102%
4,COc1cc(OC)c(/C=C/S(=O)(=O)Cc2ccc(OC)c(NCC(=O)NO)c2)c(OC)c1,8.29% (active)
5,CS(=O)(=O)Nc1cc(-c2ccc3ncc(C#N)c(NCc4ccccc4O)c3c2)cnc1Cl,8.27% (active)
6,CC1(C)[C@@H](O)CC[C@]2(C)[C@H]3CC[C@@H]4[C@H]5[C@H](C(=O)/C=C\c6ccncc6)CC[C@]5(O)CC[C@@]4(C)[C@]3(C)CC[C@@H]12,40.3%
7,COc1ccccc1N1CCN(C2=CC(=O)C(C)=C(C)C2=O)CC1,100%
8,O=C(CSc1nnc(-c2ccc(Cl)cc2)n1-c1ccccc1)Nc1cccc(Cl)c1,62.4%
9,COc1ccccc1C(=O)Nc1cccc2c1C(=O)C(=O)C=C2,102%
10,CCc1cccc(NC(=O)CNc2cc(S(=O)(=O)N(C)C)cc(C)c2C)c1,97.7%
11,O=C(NNc1nc2cc(F)c(F)cc2n2c(CN3CC4CNCC4C3)ccc12)c1ncccn1 (stereo not drawn),7.54% (active)
12,NC(N)=Nc1ccc(Nc2cccc(Nc3ccc(Cl)c(C(F)(F)F)c3)c2)cn1,44.7%
13,CCN(CC)c1ccc(NC2=C(Cl)C(=O)c3nc(C)ccc3C2=O)cc1,-12.2% (active)
14,CC1(C)CC[C@]2(CN)CC[C@]3(C)C(=CC[C@@H]4[C@@]5(C)CCCNC(C)(C)[C@@H]5CC[C@]43C)[C@H]2C1,101%
15,NC(=O)c1cccc(-n2ccc3cc(NC(=O)Nc4ccc(N5CCOCC5)c(C(F)(F)F)c4)ccc32)n1,11.6%
16,C#CCn1cccc1CNc1ccc(OC)cc1,-28% (active)
17,O=C1[C@@H]2Cc3c([nH]c4ccccc34)[C@H](c3c(Cl)cccc3Cl)N2C(=O)CN1C1CCN(CC2CCCCC2)CC1,88.1%
18,C#CCC#CCN1CCC[C@H]1C(=O)NCC(=O)OC,99.1%
19,COc1ccc(-c2cc(-c3ccc(Cl)cc3)c(C#N)c(=O)n2Cc2ccc(C(=O)O)cc2)cc1,99%

row,SMILES,growth
1,COc1ccc2c(c1)Oc1nc(N)c(C#N)c(N)c1C2Sc1ccc(C)cc1 (stereo not drawn),12.7%
2,N#Cc1cccc(CN2CCc3ncn(Cc4ccc(Cl)cc4)c(=O)c3C2)c1,24.3%
3,Cc1nc2ncc(-c3ccc4ncnc(NCc5ccccc5)c4c3)cc2[nH]1,76.9%
4,N=c1c2cc(-c3ccccc3)oc2ncn1/N=C/c1ccc(Cl)cc1,95.7%
5,COc1ccc(N2C(=O)c3cc(Cl)ccc3NC2SCc2ccccc2)cc1 (stereo not drawn),94.8%
6,COc1c(N2CC3CCCNC3C2)c(F)cc2c(=O)c(C(=O)N/N=C/c3c[nH]c4ccccc34)cn(C3CC3)c12 (stereo not drawn),99%
7,NC/C(=C/F)COc1ccc2nc(NCc3cccnc3)oc2c1,102%
8,C=CC(=O)N1CCC=C(c2cc3c(N[C@H](C)c4ccccc4)ncnc3[nH]2)C1,66.4%
9,CS(=O)(=O)Nc1cc(-c2ccc3ncc(C#N)c(Nc4cccc(Cl)c4F)c3c2)cnc1Cl,10.6%
10,CCCn1cnc2c(c1=N)C(c1ccc(F)cc1)c1sc3c(CC)cccc3c1O2 (stereo not drawn),26.2%
11,O=S(=O)(NCCCNc1nccc(-c2[nH]c(-c3ccccc3)nc2-c2ccc(Cl)c(O)c2)n1)c1cccc2ccccc12,27.1%
12,N#Cc1cnc2ccc(-c3cnc(N)nc3)cc2c1N1CCc2cc(F)c(Cl)cc21,12%
13,CNc1ncc2cc(-c3ccc(-c4ncccc4F)cc3Cl)c(=O)n(CC3OCC(N)CO3)c2n1 (stereo not drawn),65.6%
14,ClC(Cl)c1nc(-c2ccco2)n2nc(-c3ccccc3)cc2n1,31.7%
15,NC(N)=Nc1ccc(Oc2cccc(Nc3ccc(Cl)cc3)c2)cn1,29.4%
16,CC1=CC(=O)C2=C(C)CC(OC(=O)CCc3ccccc3)[C@@H]3[C@H](OC(=O)[C@@H]3C)[C@@H]12 (stereo partly drawn),96.8%
17,CC/C(=C/c1cc(OC)ccc1O)c1ccc2cc(OC)ccc2[o+]1,87.1%
18,COc1ccc(C(=O)c2c(N)c(C#N)cn2-c2ccccc2OC)cc1,55.9%
19,CCc1ccc(SC2c3ccc(N(CC)CC)cc3Oc3nc(N)c(C#N)c(N)c32)cc1 (stereo not drawn),5.08% (active)
